This is part of a sample that, as a whole, favours compounds with a hit. Of some 83,000 tested, about 20% had one in any assay.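 The test compound was applied at a single concentration to cells in 96-well plates for 48 hours, and percent growth was recorded.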 Values without a mark were called inactive. Activity calls are given as the source filed them. Rule for the calls: active = growth percent below 10; inactive = the rest.
Key:
Test in all cases: NCI-60 one-dose screen, 48 h (100 = growth as untreated, 0 = no growth, -100 = all killed)
Settings in all cases: 10 µM unless noted
NCI-H322M lung = system: NCI-H322M lung
HOP-62 NSCLC = system: HOP-62 NSCLC
NCI-H460 lung = system: NCI-H460 lung
HOP-92 NSCLC = system: HOP-92 NSCLC
NCI-H522 lung = system: NCI-H522 lung
A549/ATCC NSCLC = system: A549/ATCC NSCLC
786-0 renal = system: 786-0 renal
COLO 205 colon = system: COLO 205 colon
DU-145 prostate = system: DU-145 prostate
K-562 leukemia = system: K-562 leukemia
MDA-MB-231 breast = system: MDA-MB-231 breast
RXF 393 renal = system: RXF 393 renal
SF-268 CNS = system: SF-268 CNS
SF-295 CNS = system: SF-295 CNS
SF-539 CNS = system: SF-539 CNS
UACC-257 melanoma = system: UACC-257 melanoma
M14 melanoma = system: M14 melanoma
HCT-15 colon = system: HCT-15 colon
MALME-3M melanoma = system: MALME-3M melanoma

Structure (SMILES)	growth (NCI-H322M lung)	growth (HOP-62 NSCLC)	growth (NCI-H460 lung)	growth (HOP-92 NSCLC)	growth (NCI-H522 lung)	growth (A549/ATCC NSCLC)	growth (786-0 renal)	growth (COLO 205 colon)	growth (DU-145 prostate)	growth (K-562 leukemia)	growth (MDA-MB-231 breast)	growth (RXF 393 renal)	growth (SF-268 CNS)	growth (SF-295 CNS)	growth (SF-539 CNS)	growth (UACC-257 melanoma)	growth (M14 melanoma)	growth (HCT-15 colon)	growth (MALME-3M melanoma)
O=C(Nc1ccc(-c2nc3ccc(NC(=O)c4ccc(Cl)cc4)cc3[nH]2)cc1)c1ccc(Cl)cc1	10.4%	29.2%	26.3%	41.2%	-65.6% (active)	4.64% (active)	-22.8% (active)	-74.3% (active)	44.1%	-1.36% (active)	-0.679% (active)	-49% (active)	43.7%	-68% (active)	-68.2% (active)	-15.8% (active)	2.14% (active)	32.1%	
COC(=O)C1=C(C)NC(C)=C(C(=O)OC)C(N2C(=O)CCC2=O)C1 (stereo not given)	91.2%	109%	101%	101%	7.93% (active)	77.6%	99.2%	114%	90.1%	35.8%	95.8%	104%	93.9%	118%	103%	66.5%	85%	78.4%	80.8%
COc1ccc(-c2cn3c(C(=O)Nc4ccccc4Cl)c(-c4ccccc4)c4c3n2CCCC4)cc1		88.1%	75.2%	64.3%	76.7%	85.3%	90.8%	77.2%	86.2%	49.8%	87.3%	109%	93.1%	54.7%	87%	91.3%	73.6%	60.8%	
COc1ccc(/C=C2\SC(=Nc3ccccc3)NC2=O)cc1	-53.9% (active)	-95.3% (active)	-79.4% (active)	-64.5% (active)	-85.6% (active)	-74.8% (active)	-92.8% (active)	-94.3% (active)	-50.8% (active)	-64.2% (active)	-83% (active)	-95.5% (active)	-82.5% (active)		-96.2% (active)	-91.8% (active)	-79.8% (active)	-44.5% (active)	-86% (active)
CCOc1ccc(Nc2ccnc3cc(Cl)ccc23)cc1	-0.617% (active)		5.71% (active)	-25% (active)	-35.4% (active)		19.1%	-91.1% (active)		9.05% (active)	-31.6% (active)	3.65% (active)	22.7%	-53% (active)	24.4%	-33.6% (active)	14.7%	17.2%	-25.2% (active)
C1CCN(c2nc(N3CCCCC3)nc(N3CCOCC3)n2)CC1	105%	94.3%	109%	112%	78%		97.3%	107%	119%	101%	93.9%	107%	105%	111%	113%	97.1%	113%	105%	100%
COc1cc2cc3c(=O)n4c(cc5cc(OC)ncc54)c(=O)n3c2cn1	97.4%	95.3%	107%	114%	99.2%	102%	99.1%	114%	106%	102%	109%	106%	102%	87.7%	106%	110%	105%	106%	93.1%
COc1ccc(Nc2nc(N/N=C/c3ccc(O)cc3)nc(Nc3ccc([N+](=O)[O-])cc3)n2)cc1	110%	107%	107%	109%	95.3%	104%	105%	111%		103%	109%	121%	128%	89.2%	110%	99.9%	108%	107%	114%
O=c1c(-c2nc3ccccc3[nH]2)cc2ccccc2n1Cc1cn(Cc2ccc(F)cc2)nn1	19.4%	21.4%	-10.7% (active)	34.9%	19.5%	11.4%	-23.2% (active)	18.2%	-23.5% (active)	17.7%	4.33% (active)	-25.5% (active)	29.4%	1.67% (active)	-55.9% (active)	49.9%	-20.7% (active)	16.9%	12.8%
COc1ccc(-c2cn[nH]c2-c2ccc(OC)c(O)c2)cc1	98.6%	66.4%	76.6%	61.5%	45.6%	76%	92.5%	116%	96.9%		68.4%		77.9%	81.7%	76.9%	92.3%	64.2%	50%	98.6%
FC(F)(F)c1cccc(Nc2nc3ccccc3nc2Nc2cccc(C(F)(F)F)c2)c1	-28% (active)	2.35% (active)	-59.4% (active)	6.66% (active)	-57.1% (active)	3.08% (active)	-75.3% (active)	-87.2% (active)	-1.33% (active)	-19.6% (active)	-56.3% (active)	-89.6% (active)	-9.63% (active)	-78.9% (active)	-78.7% (active)	-75.1% (active)	-69.9% (active)	2.32% (active)	-81.6% (active)
CN1C(=O)N(C)C2C1NN=c1s/c(=C\c3c[nH]c4ccccc34)c(=O)n12 (stereo not given)		49.2%	1.56% (active)	114%	11.5%	24.3%	23.4%	-53.4% (active)	5.09% (active)	8.94% (active)	34.7%	44.5%	39.1%	12.8%	2.32% (active)	79.5%	12.3%	11.8%	60.6%
Cc1nc(Nc2ccccn2)sc1C(=O)/C=C/c1ccc(Cl)cc1	32.1%	16.4%	3.86% (active)	31.8%	-39.3% (active)	17.2%	19.7%	-21.5% (active)	6.68% (active)	8.43% (active)	20.4%	20.2%	19.9%	4.33% (active)	-8.91% (active)	41.8%	11.6%	11.7%	50.3%
COC(=O)C1(C)COP(=O)(Nc2ccc(OC)cc2)OC1 (stereo not given)	90.3%	107%	109%	109%	111%	98%	99.1%	109%	111%		110%	113%	103%	107%	104%	98.7%	102%	108%	116%
CCN(CC)c1cc(C)c2cc(NC(=O)c3cccc(OC)c3)ccc2n1	109%	107%	57.1%	29.1%	93.4%	80%	70%	89.7%	92.9%	13.4%	55.5%	51.3%	63.2%		77.3%	105%	77.3%	61.4%	82.5%
NNC(=O)CNC(=O)Nc1n[nH]c(=S)s1	103%	100%	105%	91.7%	88.7%	105%	103%	107%	107%	90.3%	112%	124%	107%	94%	109%	99.9%	93.5%	109%	87%

— PubChem BioAssay (NCI)
